This is a sample that favours compounds with a hit; in the whole collection about 0.41% have one here.
aGal spleen mod: alpha-galactosidase A (human) modulation | P06280 | human spleen homogenate, 4MU-alpha-Gal fluorescence, 40 min | Potency, µM (top dose mostly 80 µM), actives largely listed as inhibitors | actives 0.008% (n = 240,000) | AID 2107
Target sequence (P06280 32-429 limits assumed): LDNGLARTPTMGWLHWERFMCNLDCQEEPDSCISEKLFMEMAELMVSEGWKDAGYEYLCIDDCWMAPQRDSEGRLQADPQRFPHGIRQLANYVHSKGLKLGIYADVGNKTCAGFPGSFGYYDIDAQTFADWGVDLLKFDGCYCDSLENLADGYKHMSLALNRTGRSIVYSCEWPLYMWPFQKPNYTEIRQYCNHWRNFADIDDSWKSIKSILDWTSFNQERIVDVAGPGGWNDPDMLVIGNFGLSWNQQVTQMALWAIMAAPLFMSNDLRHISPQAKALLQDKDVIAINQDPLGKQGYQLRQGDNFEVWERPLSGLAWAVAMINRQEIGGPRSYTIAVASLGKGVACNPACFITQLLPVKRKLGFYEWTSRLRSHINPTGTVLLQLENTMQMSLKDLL
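Human spleen homogenate (1 ug) as enzyme source, 4-methylumbelliferyl-alpha-D-galactopyranoside 1 mM final, citrate/phosphate pH 5.0 with 0.01% Tween-20. Compounds 40 min at 37C, NaOH/glycine stop; fluorescence Ex 365/Em 440, Hill-fit AC50.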
GLA inh pH 4.5: blocks human alpha-galactosidase A at pH 4.5. P06280. activity change, negative = inhibition, % at 105 µM. purified enzyme, 4-MU-alpha-Gal fluorescence, pH 4.5. 230,000 tested, under 10 active
GAA glycogen: alters human alpha-glucosidase cleavage of glycogen | P10253 | recombinant GAA, glycogen substrate, Amplex Red glucose oxidase fluorescence | Potency, µM (doses to about 76.4 µM), hits mostly inhibitors | actives 0.38% (n = 300,000) | AID 2100;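 note: the screen sought inhibitors and activators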
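Recombinant human alpha-glucosidase (4 nM final) hydrolysed bovine liver glycogen (30 ug) for 40 min at 37 C in pH 5.0 citrate/phosphate with 0.01% Tween-20. Released glucose detected by glucose oxidase/Amplex Red, Ex 573/Em 610 nm. Compounds up to 77 uM; AC50 from Hill fits.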
GAA inhib: alpha-glucosidase (human) inhibition | purified human GAA, 4-MU-alpha-glucoside fluorescence | AID 1466 | Potency, µM (titrated, usually from 76.9 µM), most hits filed as inhibitors | actives 0.005% (n = 200,000) | P10253
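Enzyme (4 nM final) mixed with compound (up to 77 uM), then 4-MU-alpha-D-pyranoside (400 uM final) added; 20 min at room temperature, pH 5.0. Reaction stopped at pH 10, fluorescence read, AC50 derived by Hill fit.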
N370S GC mod: N370S glucocerebrosidase modulation, Gaucher chaperone candidate. P04062. actives 0.092% (n = 330,000). N370S GC spleen homogenate, 4MU-glucoside fluorescence. Potency, µM (series often up to 59.4 µM), actives largely listed as inhibitors
GAA spleen mod: lysosomal alpha-glucosidase (human) modulation; P10253; human spleen homogenate, 4-MU-alpha-glucoside fluorescence; Potency, µM (series often up to 79.9 µM), actives largely listed as inhibitors; actives 0.006% (n = 240,000)
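Compounds were titrated against alpha-glucosidase in spleen homogenate at pH 5.0, with 1 mM 4-methylumbelliferyl substrate for 40 min at 37 C. Reactions were quenched with pH 10 NaOH/glycine and fluorescence measured.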
Numbers stand for hits; 0 = inactive; ? = inconclusive; - = no result shown; [ ] = another dose, or the depositor's remark. Calls come from the whole dose curve; as a rule, active = well fitted curve in the direction sought with a large enough effect; inconclusive = small, poorly fitted or top-dose-only effect, or another doubt; inactive = no such curve, though single readings can be large; an effect the other way counts as inactive or inconclusive.

SMILES	aGal spleen mod	GLA inh pH 4.5	GAA glycogen	GAA inhib	N370S GC mod	GAA spleen mod
Cc1cccc(N2CCN(c3nc4nonc4nc3N3CCSCC3)CC2)n1	0	0	10µM	0	0	0
N=c1c2c(-c3ccccc3)c(-c3ccccc3)n(Cc3ccccc3)c2ncn1CCO	0	?	0	?	4µM	0
Cc1cc(=O)n(-c2ccc(O)cc2)[nH]1	0	0	14µM	0	0	0
Cc1ccccc1C(=O)NNc1ccc(-c2csnn2)cc1	0	0	16µM	0	0	0
Cc1ccc(N/C=C/C(=O)C(C)(C)C)c(O)c1	0	0	40µM	0	0	0
CCCc1ccc2oc(C(=O)NCCN3CCCC(C(N)=O)C3)c(C)c2c1 (configuration not stated)	-	-	0	-	0	-
CC(=O)c1cccc(NC(=O)c2nc3ccccc3n(C)c2=O)c1	-	-	0	-	-	-
Cc1sc2ncnc(Nc3ccc(O)cc3)c2c1C	0	0	?	0[15.4 µM]	11µM	0
CCc1ccc(O)c(N=Cc2cccc(C)c2O)c1	0	0	15.7µM	0	0	0
CS(=O)(=O)c1ccc2c(c1)sc1nc(=O)c(/C=C3/C=CC(=O)C(O)=C3)c(N)n12	0	0	8.9µM	?	0	0
CNC(=S)Nc1ccc(Nc2ccccc2)cc1	0	0	24.9µM	0	0	0
Oc1ccc(-c2csc(Nc3ncccn3)n2)cc1O	0	0	7µM	0	0	0
CC(=O)N=c1sc2ccccc2n1C	0	0	0	0	0	0
COc1ccc(OC)c(/C=N/Nc2nncn2/N=C/c2cc(OC)ccc2OC)c1	0	0	0	0	0	0
CCOC(=O)c1c(C)[nH]c(C=Nc2ccc(OC)cc2)c1O	0	0	8.91µM	0	0	0
COC(=O)c1c(NC(=O)Cc2coc3cc(C)ccc23)sc2c1CCC2	-	-	0	-	-	-
Cn1c(-n2cccc2)c(-c2c(-c3ccc(F)cc3)[nH]c3c2c(=O)n(C)c(=O)n3C)c(=O)n(C)c1=O	-	-	0	-	-	-
Cc1c(NC(C)c2ccccc2O)c(=O)n(-c2ccccc2)n1C (configuration not stated)	0	0	28µM	0	0	0
COc1ccc(NC(=S)NNc2ccc(S(=O)(=O)Nc3ccccc3C(=O)O)cc2[N+](=O)[O-])cc1	0	0	25µM	-	0	0
O=C(O)/C=C\c1ccc(O)c(O)c1	0	0	-	-	0	0
O=C(O)c1cc2c(ccc3ccccc32)o1	39.8µM	0	0	0	?	0
Nc1nc(-c2ccccc2)c(-c2ccccc2)s1	0	0	0	0	0	0
Cc1sc2nc(CN3CCN(c4ccc(O)cc4)CC3)[nH]c(=O)c2c1C	0	0	15.8µM	-	0	0
CC(=O)NNc1nc2ccccc2s1	0	0	8.9µM	0	0	0
O=c1c2ccccc2nc(COc2ccccc2)n1/N=C/c1ccc(O)c(O)c1	0	0	15.8µM	-	0	0
SMILES	aGal spleen mod	GLA inh pH 4.5	GAA glycogen	GAA inhib	N370S GC mod	GAA spleen mod
Cc1ccc(CNc2ccc(N3CCOCC3)c(Cl)c2)cc1	-	-	-	-	0	-
COC(=O)c1c(C)sc(-c2c(-c3ccc4c(c3)OCCO4)[nH]c3c2c(=O)n(C)c(=O)n3C)c1O	-	-	0	-	-	-
CCOC(=O)c1c(C)n(-c2ccc(OC)cc2)c2ccc(O)c(CN(C)C)c12	0	0	0	-	0	0
Oc1ccc(-c2nc3ccccn3c2NCc2ccc3c(c2)OCO3)cc1	0	0	35µM	0	?	0
Cc1ccn2c(NC3CCCC3)c(-c3ccncc3)nc2c1	0	0[21.1 µM]	28.2µM	0	0	0
C=C(C)c1cccc(C(C)(C)NC(=O)Nc2ccc(C(N)=O)cc2)c1	0	0	0	0	0	0
C#CCOCCOCCOCCNc1nc(N2CCN(C(=O)CCCCCCCCCCNC(=O)[C@H]([C@@H](C)CC)n3cc(CCCCCN)nn3)CC2)nc(N2CCN(C(=O)CCCCCCCCCCNC(=O)[C@H]([C@@H](C)CC)n3cc(CCCCN=C(N)N)nn3)CC2)n1	-	-	-	-	17.8µM	-
CCNc1nc(NCC)nc(N(C)N)n1	0	0	35.5µM	0	0	0
CCOC(=O)CC(=O)CSc1nc2ccc(C)cc2cc1C#N	0	0	0	?	22µM	0
N#Cc1c(Cl)cccc1N1CCCC1	0	0	0	0	0	0
CCc1ccccc1Nc1ccc(C(=O)O)cc1N	0	0	3.14µM	0	0	0
COc1ccc(/C=N/Nc2nc3ccccc3[nH]2)cc1OC	0	0	?	0	0	0
CC1(C)CC(=O)c2c(oc3cc(O)c(O)cc23)C1	0	0	7.94µM	0	0	0
O=C1NN(c2ccc(F)c(Cl)c2)C(=O)/C1=C\c1cccc(OC(=O)c2cccs2)c1	0	0	?	0	0	0
CCOC(=O)Nc1ccc2c(c1)N(C(=O)CN(CC)CC)c1ccccc1CC2	-	-	8.9µM	-	0	-
COc1ccc2c(c1)C(c1ccccc1C)CC(=O)O2 (configuration not stated)	0	0	-	-	0	0
Oc1cccc(Nc2nc(-c3ccccc3)nc3ccccc23)c1	-	-	0	-	2.8µM	-
COc1ccc2c(Cl)c(C(=O)NN)sc2c1	0	0	16µM	0	0	0
O=C(NNC(=O)c1ccccc1-n1cccc1)c1ccc(Cl)cc1Cl	0	0	0	?	0	0
CC(C)c1ccc(CNc2ccc(N3CCOCC3)cc2)cc1	0	0	28µM	0	0	0
CCOC(=O)CNC(=O)O[C@@H]1C(=O)c2ccc(OC)cc2O[C@H]1c1ccc2c(c1)OCO2	0	0	-	-	0	0
CCCN(C(=O)c1cc2c(s1)-c1ccccc1OC2)c1ccc(C(C)C)cc1	-	-	0	-	-	-
O=C(COc1ccc(Br)cc1)Nc1ccc(C(=O)OC2CCCCC2)cc1	-	-	0	-	-	-
Cc1c(NC(=O)C(=O)/C=C(\O)c2ccc(Cl)cc2)c(=O)n(-c2ccccc2)n1C	0	0	?	0	0	0
CN1c2ccccc2C(C)(C)C12C=Nc1c(ccc3ccccc13)O2 (configuration not stated)	0	0	0	0	0	0
SMILES	aGal spleen mod	GLA inh pH 4.5	GAA glycogen	GAA inhib	N370S GC mod	GAA spleen mod
CCOC(=O)Cc1csc(NC(=O)Cc2ccc(Cl)cc2)n1	0	0	0	-	0	0
O=C(c1ccccc1)c1ccc(OCCOCCN2CCN(Cc3ccccc3)CC2)cc1	0	0	0	0	14.1µM	0
NC(=O)N/N=C/c1coc2ccc(O)cc2c1=O	0	0	16µM	0	0	0
OC(COC(c1ccccc1)c1ccccc1)CN1CCc2ccccc2C1 (configuration not stated)	0	0	0	0	0	0
O=C(O)c1ccccc1-c1ccccc1C(=O)Nc1ccc(F)cc1	-	-	0	-	0	-
O=C(Cn1c(=O)n(Cc2ccc3c(c2)OCO3)c(=O)c2oc3ccccc3c21)Nc1ccc(F)cc1	-	-	0	-	-	-
C=CCc1cccc(C=Nc2cc(Br)ccc2O)c1O	0	0	?	0	0	0

Assay outcomes from PubChem BioAssay.
